In ChEMBL document CHEMBL2218924, “A broad activity screen in support of a chemogenomic map for kinase signalling research and drug discovery” (Biochem J, 2013):

Legend:
[1] = biological target: T1, Testis-specific serine/threonine-protein kinase 1 (Homo sapiens) (UniProt Q9BXA7); conditions: at 1 µM
T1 sequence (whole entry): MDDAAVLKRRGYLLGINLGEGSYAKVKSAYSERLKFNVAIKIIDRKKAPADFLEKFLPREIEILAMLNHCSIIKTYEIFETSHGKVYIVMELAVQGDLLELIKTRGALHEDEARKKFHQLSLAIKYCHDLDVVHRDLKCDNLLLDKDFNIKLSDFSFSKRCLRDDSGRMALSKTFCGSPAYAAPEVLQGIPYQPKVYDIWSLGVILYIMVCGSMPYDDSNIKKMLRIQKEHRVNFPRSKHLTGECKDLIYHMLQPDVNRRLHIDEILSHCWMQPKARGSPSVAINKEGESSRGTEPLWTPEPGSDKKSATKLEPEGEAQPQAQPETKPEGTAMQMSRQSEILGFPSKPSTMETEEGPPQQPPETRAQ

[2] = biological target: T1, Testis-specific serine/threonine-protein kinase 1 (Homo sapiens); conditions: at 10 µM
[3] = biological target: T2, Testis-specific serine/threonine-protein kinase 2 (Homo sapiens) (UniProt Q96PF2); conditions: at 10 µM
T2 sequence (whole entry): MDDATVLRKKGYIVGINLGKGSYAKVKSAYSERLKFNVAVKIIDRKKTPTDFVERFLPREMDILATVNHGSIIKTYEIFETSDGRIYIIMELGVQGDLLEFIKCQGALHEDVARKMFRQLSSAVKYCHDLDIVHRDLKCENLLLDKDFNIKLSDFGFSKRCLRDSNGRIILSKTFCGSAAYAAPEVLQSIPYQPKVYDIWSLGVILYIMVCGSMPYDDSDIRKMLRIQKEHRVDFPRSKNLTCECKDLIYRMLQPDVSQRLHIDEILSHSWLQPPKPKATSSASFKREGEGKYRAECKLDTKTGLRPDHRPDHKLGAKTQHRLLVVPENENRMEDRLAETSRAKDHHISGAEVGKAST

[4] = biological target: T3, Tyrosine-protein kinase Tec (Homo sapiens) (UniProt P42680); conditions: at 1 µM
T3 sequence (whole entry): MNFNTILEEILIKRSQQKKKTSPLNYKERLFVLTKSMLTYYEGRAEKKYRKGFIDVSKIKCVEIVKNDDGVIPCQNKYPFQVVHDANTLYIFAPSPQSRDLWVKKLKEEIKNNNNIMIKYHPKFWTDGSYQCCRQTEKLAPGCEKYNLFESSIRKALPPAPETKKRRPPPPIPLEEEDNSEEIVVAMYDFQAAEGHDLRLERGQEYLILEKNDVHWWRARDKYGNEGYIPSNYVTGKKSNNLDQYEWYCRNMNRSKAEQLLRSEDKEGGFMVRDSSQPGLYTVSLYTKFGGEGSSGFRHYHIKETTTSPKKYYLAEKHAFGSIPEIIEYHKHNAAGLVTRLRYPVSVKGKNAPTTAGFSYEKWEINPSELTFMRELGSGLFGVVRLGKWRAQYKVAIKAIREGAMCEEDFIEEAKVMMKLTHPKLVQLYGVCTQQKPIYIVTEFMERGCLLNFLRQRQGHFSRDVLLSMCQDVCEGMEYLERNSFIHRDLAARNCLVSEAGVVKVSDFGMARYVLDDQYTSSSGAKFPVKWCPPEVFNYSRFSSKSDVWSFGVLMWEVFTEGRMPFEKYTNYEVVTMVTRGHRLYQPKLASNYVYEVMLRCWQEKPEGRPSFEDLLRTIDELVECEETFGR

[5] = biological target: T3, Tyrosine-protein kinase Tec (Homo sapiens); conditions: at 10 µM
[6] = biological target: High affinity nerve growth factor receptor (Homo sapiens) (UniProt P04629); conditions: at 1 µM
Sequence of High affinity nerve growth factor receptor (Homo sapiens) (P04629 33-796 limits assumed): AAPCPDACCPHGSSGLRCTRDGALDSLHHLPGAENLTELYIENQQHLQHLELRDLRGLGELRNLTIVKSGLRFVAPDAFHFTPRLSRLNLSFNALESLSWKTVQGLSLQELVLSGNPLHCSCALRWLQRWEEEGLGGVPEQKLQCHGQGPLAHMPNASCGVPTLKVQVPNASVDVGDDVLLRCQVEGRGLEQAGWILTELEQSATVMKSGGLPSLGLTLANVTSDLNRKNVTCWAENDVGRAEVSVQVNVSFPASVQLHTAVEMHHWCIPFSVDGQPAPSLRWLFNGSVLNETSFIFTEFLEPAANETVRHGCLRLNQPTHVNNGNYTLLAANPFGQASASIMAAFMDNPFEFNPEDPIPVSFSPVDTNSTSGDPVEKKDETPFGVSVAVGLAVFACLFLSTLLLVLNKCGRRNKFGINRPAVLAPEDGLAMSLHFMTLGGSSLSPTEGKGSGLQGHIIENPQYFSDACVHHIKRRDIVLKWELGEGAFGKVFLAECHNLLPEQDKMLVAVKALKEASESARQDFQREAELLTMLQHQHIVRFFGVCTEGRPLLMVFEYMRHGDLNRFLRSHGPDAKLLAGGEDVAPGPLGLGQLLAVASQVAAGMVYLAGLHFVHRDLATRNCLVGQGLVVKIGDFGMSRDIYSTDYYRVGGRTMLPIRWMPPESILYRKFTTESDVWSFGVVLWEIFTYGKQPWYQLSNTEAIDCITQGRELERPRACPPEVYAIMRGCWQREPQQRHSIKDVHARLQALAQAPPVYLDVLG

[7] = biological target: High affinity nerve growth factor receptor (Homo sapiens) (UniProt P04629); conditions: at 10 µM
[8] = biological target: T4, Tyrosine-protein kinase TXK (Homo sapiens) (UniProt P42681); conditions: at 1 µM
T4 sequence (whole entry): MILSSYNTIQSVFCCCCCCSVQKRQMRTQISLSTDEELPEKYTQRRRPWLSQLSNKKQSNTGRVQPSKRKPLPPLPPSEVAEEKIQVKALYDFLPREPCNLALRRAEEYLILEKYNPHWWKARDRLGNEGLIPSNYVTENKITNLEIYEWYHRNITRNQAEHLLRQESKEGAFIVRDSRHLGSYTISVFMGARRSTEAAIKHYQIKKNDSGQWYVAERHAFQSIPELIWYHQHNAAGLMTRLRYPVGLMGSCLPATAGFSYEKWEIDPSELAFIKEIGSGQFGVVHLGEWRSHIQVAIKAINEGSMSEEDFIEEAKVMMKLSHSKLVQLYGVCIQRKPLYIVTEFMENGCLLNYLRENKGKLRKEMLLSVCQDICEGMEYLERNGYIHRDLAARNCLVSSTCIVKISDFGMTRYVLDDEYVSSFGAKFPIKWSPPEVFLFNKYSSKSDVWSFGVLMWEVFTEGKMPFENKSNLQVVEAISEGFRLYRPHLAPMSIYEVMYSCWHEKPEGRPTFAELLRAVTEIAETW

[9] = biological target: T4, Tyrosine-protein kinase TXK (Homo sapiens); conditions: at 10 µM
[10] = biological target: T5, Serine/threonine-protein kinase ULK2 (Homo sapiens) (UniProt Q8IYT8); conditions: at 1 µM
T5 sequence (whole entry): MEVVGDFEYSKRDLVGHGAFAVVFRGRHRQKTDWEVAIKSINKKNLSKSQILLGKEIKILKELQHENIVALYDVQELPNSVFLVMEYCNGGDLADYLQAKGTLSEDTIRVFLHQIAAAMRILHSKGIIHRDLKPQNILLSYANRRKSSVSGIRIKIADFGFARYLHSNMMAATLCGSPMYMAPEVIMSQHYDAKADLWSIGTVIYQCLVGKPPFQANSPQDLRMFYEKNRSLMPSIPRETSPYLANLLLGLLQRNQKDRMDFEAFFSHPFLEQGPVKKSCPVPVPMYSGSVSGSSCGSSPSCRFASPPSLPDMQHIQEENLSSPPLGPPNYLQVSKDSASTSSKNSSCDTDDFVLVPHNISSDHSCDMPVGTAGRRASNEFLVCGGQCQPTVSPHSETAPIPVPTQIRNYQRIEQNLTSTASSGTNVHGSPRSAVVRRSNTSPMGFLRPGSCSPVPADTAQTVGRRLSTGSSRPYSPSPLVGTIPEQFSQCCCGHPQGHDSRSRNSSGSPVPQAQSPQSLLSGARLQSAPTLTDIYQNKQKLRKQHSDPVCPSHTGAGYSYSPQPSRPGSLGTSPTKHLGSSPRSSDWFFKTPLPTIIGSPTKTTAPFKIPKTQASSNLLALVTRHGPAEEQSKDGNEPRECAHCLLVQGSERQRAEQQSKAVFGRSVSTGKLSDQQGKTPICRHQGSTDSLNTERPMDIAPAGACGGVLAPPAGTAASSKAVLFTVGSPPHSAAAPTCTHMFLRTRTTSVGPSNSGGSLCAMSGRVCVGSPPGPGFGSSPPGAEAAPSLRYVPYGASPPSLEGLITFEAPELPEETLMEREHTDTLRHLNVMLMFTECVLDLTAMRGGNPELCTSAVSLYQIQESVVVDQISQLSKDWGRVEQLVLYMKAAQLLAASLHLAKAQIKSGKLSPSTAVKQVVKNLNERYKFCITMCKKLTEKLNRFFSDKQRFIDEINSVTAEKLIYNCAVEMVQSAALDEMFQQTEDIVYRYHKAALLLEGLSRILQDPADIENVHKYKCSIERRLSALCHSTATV

[11] = biological target: T5, Serine/threonine-protein kinase ULK2 (Homo sapiens); conditions: at 10 µM
[12] = biological target: T6, Serine/threonine-protein kinase ULK3 (Homo sapiens) (UniProt Q6PHR2); conditions: at 1 µM
T6 sequence (whole entry): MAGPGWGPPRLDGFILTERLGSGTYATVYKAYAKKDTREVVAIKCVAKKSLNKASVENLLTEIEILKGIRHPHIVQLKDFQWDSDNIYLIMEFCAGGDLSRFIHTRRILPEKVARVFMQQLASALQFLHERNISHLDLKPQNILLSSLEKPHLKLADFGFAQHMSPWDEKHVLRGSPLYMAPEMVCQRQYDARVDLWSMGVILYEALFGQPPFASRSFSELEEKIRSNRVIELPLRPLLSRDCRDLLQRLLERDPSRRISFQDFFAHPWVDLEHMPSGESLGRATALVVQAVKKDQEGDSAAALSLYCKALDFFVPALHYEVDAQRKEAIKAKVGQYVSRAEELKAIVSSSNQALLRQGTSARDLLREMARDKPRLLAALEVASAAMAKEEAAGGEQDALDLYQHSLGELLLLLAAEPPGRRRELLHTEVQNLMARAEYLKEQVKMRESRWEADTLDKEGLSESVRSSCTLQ

[13] = biological target: T6, Serine/threonine-protein kinase ULK3 (Homo sapiens); conditions: at 10 µM
[14] = biological target: Serine/threonine-protein kinase VRK2 (Homo sapiens) (UniProt Q86Y07); conditions: at 1 µM
Sequence of Serine/threonine-protein kinase VRK2 (Homo sapiens) (Q86Y07 whole entry): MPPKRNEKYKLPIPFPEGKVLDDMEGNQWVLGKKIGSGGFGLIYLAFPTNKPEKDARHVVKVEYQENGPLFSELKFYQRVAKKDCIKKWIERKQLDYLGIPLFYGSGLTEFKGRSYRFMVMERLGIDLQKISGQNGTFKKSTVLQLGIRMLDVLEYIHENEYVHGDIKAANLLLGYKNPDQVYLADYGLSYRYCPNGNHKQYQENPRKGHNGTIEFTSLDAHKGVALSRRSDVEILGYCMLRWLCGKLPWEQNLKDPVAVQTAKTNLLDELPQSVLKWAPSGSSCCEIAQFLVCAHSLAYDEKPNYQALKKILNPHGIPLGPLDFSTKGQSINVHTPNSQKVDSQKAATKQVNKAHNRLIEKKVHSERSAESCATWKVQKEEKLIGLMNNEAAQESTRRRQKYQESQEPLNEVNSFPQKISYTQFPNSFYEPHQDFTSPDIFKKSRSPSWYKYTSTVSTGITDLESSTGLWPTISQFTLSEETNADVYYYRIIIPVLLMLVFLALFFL

[15] = biological target: Serine/threonine-protein kinase VRK2 (Homo sapiens) (UniProt Q86Y07); conditions: at 10 µM
[16] = biological target: Serine/threonine-protein kinase WNK2 (Homo sapiens) (UniProt Q9Y3S1); conditions: at 1 µM;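 further: residual WNK2 kinase activity expressed as percent of uninhibited control, assayed in MOPS buffer at pH 7.0 containing EDTA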
Sequence of Serine/threonine-protein kinase WNK2 (Homo sapiens) (Q9Y3S1 whole entry): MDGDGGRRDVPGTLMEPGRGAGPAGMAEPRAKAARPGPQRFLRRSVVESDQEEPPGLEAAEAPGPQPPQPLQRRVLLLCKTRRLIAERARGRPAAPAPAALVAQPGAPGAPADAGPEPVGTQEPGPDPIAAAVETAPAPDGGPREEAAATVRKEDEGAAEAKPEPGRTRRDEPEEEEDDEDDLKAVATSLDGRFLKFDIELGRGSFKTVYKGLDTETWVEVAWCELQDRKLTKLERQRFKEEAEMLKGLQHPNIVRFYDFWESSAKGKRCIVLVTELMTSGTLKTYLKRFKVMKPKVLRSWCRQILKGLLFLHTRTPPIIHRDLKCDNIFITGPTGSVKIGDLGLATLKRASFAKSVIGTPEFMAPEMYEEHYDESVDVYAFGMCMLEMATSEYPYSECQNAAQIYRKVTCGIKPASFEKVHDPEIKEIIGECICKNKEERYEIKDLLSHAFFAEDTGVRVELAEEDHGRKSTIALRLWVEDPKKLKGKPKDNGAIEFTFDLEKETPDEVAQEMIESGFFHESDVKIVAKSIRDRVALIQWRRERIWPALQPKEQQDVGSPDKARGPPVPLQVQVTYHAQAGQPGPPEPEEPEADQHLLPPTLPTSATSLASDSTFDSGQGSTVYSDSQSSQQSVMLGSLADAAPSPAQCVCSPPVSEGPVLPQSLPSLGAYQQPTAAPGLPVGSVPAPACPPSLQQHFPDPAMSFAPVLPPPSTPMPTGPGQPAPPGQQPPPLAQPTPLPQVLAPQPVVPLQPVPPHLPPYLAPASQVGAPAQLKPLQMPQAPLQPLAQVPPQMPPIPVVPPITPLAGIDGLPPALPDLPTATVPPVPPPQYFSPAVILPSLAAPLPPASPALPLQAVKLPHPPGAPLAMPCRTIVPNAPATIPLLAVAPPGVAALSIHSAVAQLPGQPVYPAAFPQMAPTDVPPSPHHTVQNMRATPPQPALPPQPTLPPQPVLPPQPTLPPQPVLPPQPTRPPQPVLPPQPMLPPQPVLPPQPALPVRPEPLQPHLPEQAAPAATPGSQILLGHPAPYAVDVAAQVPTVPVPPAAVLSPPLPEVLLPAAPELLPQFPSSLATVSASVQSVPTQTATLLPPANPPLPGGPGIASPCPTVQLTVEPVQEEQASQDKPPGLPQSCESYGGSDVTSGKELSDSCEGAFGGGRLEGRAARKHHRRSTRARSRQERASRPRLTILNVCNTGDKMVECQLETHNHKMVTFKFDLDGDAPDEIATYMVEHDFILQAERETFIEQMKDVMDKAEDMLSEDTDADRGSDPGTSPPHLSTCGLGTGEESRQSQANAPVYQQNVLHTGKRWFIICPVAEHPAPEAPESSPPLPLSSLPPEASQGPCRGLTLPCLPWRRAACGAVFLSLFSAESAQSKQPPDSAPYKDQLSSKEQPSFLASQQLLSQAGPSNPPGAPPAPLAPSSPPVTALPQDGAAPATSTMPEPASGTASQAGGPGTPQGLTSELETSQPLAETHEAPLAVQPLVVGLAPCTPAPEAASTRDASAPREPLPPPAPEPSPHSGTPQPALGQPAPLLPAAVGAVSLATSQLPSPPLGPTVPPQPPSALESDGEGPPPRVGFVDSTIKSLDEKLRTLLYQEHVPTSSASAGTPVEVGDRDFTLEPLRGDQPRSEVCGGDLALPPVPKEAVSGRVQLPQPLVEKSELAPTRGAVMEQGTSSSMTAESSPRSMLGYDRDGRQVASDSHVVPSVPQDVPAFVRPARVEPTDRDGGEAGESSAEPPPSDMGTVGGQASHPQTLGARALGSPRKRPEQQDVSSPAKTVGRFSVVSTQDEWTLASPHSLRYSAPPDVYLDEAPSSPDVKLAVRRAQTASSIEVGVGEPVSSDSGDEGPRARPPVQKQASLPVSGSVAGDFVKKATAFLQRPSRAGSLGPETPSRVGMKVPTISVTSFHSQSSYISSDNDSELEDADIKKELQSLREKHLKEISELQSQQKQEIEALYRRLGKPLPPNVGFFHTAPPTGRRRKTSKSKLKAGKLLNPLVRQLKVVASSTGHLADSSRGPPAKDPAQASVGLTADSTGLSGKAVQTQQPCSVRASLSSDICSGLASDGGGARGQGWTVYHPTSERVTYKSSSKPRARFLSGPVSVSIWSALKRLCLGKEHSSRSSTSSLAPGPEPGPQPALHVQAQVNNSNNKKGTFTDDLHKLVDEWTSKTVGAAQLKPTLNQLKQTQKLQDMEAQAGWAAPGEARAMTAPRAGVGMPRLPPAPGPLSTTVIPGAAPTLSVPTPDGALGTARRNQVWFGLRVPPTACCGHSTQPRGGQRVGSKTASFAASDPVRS

[17] = biological target: Angiopoietin-1 receptor (Homo sapiens) (UniProt Q02763); conditions: at 1 µM
Sequence of Angiopoietin-1 receptor (Homo sapiens) (Q02763 whole entry): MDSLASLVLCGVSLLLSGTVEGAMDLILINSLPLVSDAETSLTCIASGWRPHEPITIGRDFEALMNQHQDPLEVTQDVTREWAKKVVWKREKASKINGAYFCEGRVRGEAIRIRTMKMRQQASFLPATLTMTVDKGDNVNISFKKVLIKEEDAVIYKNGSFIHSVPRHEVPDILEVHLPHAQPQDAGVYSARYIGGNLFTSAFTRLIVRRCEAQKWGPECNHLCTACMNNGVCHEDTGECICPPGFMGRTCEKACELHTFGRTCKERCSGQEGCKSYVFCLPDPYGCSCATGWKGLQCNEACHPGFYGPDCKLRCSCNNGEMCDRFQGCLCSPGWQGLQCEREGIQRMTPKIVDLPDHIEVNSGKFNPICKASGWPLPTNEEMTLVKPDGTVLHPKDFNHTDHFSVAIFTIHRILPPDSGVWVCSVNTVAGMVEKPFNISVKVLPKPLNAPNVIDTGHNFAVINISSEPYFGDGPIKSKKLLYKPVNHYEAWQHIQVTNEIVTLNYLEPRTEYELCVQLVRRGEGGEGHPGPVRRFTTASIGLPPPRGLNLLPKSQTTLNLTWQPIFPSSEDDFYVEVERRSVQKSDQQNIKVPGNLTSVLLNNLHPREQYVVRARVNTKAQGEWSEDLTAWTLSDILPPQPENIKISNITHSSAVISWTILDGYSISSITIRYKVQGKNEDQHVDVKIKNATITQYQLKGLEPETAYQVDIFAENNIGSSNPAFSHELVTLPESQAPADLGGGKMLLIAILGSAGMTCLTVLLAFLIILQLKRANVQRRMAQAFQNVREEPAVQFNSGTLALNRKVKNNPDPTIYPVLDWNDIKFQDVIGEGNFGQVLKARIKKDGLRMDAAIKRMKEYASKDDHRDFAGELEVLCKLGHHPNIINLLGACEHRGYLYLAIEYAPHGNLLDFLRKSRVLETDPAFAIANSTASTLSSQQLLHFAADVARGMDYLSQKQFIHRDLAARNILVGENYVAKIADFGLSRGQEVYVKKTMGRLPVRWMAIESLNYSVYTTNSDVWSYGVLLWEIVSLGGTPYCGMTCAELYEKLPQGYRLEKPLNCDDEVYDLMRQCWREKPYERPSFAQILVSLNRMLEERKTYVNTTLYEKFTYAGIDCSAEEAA

[18] = biological target: Angiopoietin-1 receptor (Homo sapiens) (UniProt Q02763); conditions: at 10 µM
[19] = biological target: BDNF/NT-3 growth factors receptor (Homo sapiens) (UniProt Q16620); conditions: at 1 µM
[20] = biological target: BDNF/NT-3 growth factors receptor (Homo sapiens) (UniProt Q16620); conditions: at 10 µM

Row | Structure (SMILES) | residual activity [1] [%] | residual activity [2] [%] | residual activity [3] [%] | residual activity [4] [%] | residual activity [5] [%] | residual activity [6] [%] | residual activity [7] [%] | residual activity [8] [%] | residual activity [9] [%] | residual activity [10] [%] | residual activity [11] [%] | residual activity [12] [%] | residual activity [13] [%] | residual activity [14] | residual activity [15] [%] | residual activity [16] | residual activity [17] [%] | residual activity [18] [%] | residual activity [19] [%] | residual activity [20] [%]
1 | Cn1sc(=O)n(Cc2ccccc2)c1=O | 63 | 80 | 84 | 97 | 75 | 81 | 68 | 83 | 88 | 90 | 93 | 92 | 92 | 98% (inactive) | 90 | 96% (inactive) |  |  |  | 
2 | O=c1cc(N2CCNCC2)oc2c(-c3ccccc3)cccc12 | 101 | 93 | 82 |  | 80 |  |  |  | 98 | 100 | 95 | 101 | 92 | 95% (inactive) | 90 |  | 69 | 78 |  | 
3 | COc1ccc(-c2cnc3c(-c4ccsc4)cnn3c2)cc1 | 98 | 96 |  |  |  | 76 | 88 | 70 | 83 | 99 | 96 | 96 | 90 |  |  |  |  |  | 66 | 73
4 | COc1cc2ncnc(Nc3cccc(Cl)c3)c2cc1OC |  | 80 |  |  | 43 | 88 | 55 | 87 | 49 | 104 | 100 | 102 | 79 | 102% (inactive) | 74 |  | 111 | 83 | 50 | 61
5 | O=c1c(-c2ccc(F)cc2)c(-c2ccncc2)[nH]n1-c1ccc(Cl)cc1 |  | 78 |  |  |  |  |  |  |  |  | 102 |  |  | 100% (inactive) | 99 |  |  | 75 |  | 
6 | CSc1nc(-c2ccc(F)cc2)c(-c2ccnc(NC(C)c3ccccc3)c2)[nH]1 (stereo unspecified) |  |  | 101 |  | 63 |  | 39 | 86 | 86 |  |  |  |  |  | 93 |  | 91 | 41 | 3 | 1
7 | COc1ccc(COc2ccc(Cc3cnc(N)nc3N)cc2OC)cc1 |  |  |  | 100 | 81 | 49 | 4 |  | 68 |  |  |  |  |  |  |  |  |  | 55 | -12
8 | O=C(c1cc2cc(O)ccc2[nH]1)c1cc2cc(O)ccc2[nH]1 |  | 56 | 65 | 58 | 21 | 13 | 1 | 64 | 22 | 82 | 38 | 73 | 22 | 72% (inactive) | 37 | 83% (inactive) | 67 | 75 | 56 | -12
9 | O=C(c1ccccc1)c1ccc(N2CCOCC2)cc1O |  |  | 99 | 96 | 77 | 76 | 71 | 82 | 70 |  | 94 |  | 92 | 98% (inactive) | 94 | 115% (inactive) |  | 80 | 131 | 113
10 | O=C(Nc1ccc(Cl)cc1)c1ccccc1NCc1ccncc1 |  |  |  |  |  |  |  |  |  | 102 |  |  |  |  |  |  |  | 79 | 117 | 99
11 | N#Cc1c(NC(=O)c2cccc3ccccc23)sc2c1CCCC2 |  |  |  | 94 | 69 | 81 | 87 | 90 | 80 |  |  |  |  |  |  |  |  |  |  | 
12 | O=C1NC(=O)c2c1c1c3ccccc3[nH]c1n1cncc21 |  |  | 85 | 70 | 65 | 21 | 9 | 71 | 79 | 103 | 86 | 80 | 70 | 93% (inactive) | 91 | 82% (inactive) | 98 | 79 | 48 | 20
13 | O=C1NC(=O)C(c2c[nH]c3ccccc23)=C1c1c[nH]c2ccccc12 |  |  |  |  |  | 58 | 8 |  |  |  |  |  |  |  | 75 |  |  |  | 29 | 24
14 | O=c1cc(N2CCOCC2)oc2c(-c3ccccc3)cccc12 |  |  | 68 |  |  | 79 | 71 |  | 69 |  |  |  |  |  |  |  | 71 | 64 |  | 
15 | NC(=O)c1cccc(-c2cc(Nc3ccc(OC(F)(F)F)cc3)ncn2)c1 |  |  |  |  |  |  | 65 |  |  |  |  | 100 | 93 |  |  | 124% (inactive) |  |  |  | 
